Bioassay records (PubChem)
Most compounds without a hit are left out; they make up all but 22% or so of the library.
Cycloheximide cs = affects cycloheximide protein synthesis inhibition readout, counter-screen; cell reporter, cycloheximide protein synthesis inhibition counterscreen; max response, %; 300,000 tested, 12% active; in the data active = max response mostly above about 13%, no sharp cut-off; inactive = mostly below about 14%; also: read at 38.3 µM for the half of the compounds with a filed dose; 0% is about no effect
Pf growth 48h = inhibits P. falciparum growth in the first generation, 48 h; P. falciparum luciferase growth in erythrocytes, 48 h; Potency, µM (highest dose often 28.7 µM), for inactives: top-dose activity change, negative = inhibition, most hits filed as inhibitors; 310,000 tested, 5.9% active; also: potency is read from the fitted curve at half-maximal effect; % is scaled to controls: 0 for no effect and ±100 for the full control effect
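In quantitative HTS format, infected erythrocytes bearing luciferase-reporter parasites were treated for a single generation at 37 C. Luminescence after adding detection reagent served as the growth measure.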
Shiga inhibitor = inhibitors of Shiga toxin in Vero cells; AID 2315; 290,000 tested, 9.2% active; Vero cells, Shiga toxin protein synthesis inhibition reporter; inhibition, % at 38.7 µM; in the data active = inhibition mostly above about 28%, no sharp cut-off; inactive = mostly below about 43%; also: 0% is about no effect
Pf growth 96h = inhibits malaria parasite growth, 96 h; P. falciparum luciferase reporter growth, 96 h; Potency, µM (series often up to 28.7 µM), without a hit: at the top dose activity change, negative = inhibition, usual class: inhibitors; AID 504834; 320,000 tested, 6.9% active; also: potency is read from the fitted curve at half-maximal effect; % is scaled to controls: 0 for no effect and ±100 for the full control effect
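96 h incubation, 37 C, 5% CO2, of luciferase-reporter P. falciparum-infected RBCs (2% hematocrit, 0.05% parasitemia final) with test compounds; endpoint luminescence.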
LmPK inhibitor = LmPK (Leishmania mexicana) enzyme inhibition. Q27686. purified LmPK, Kinase-Glo ATP luminescence, 1 h. Potency, µM (highest dose often 57.5 µM), without a hit: at the highest dose activity change, negative = inhibition, hits mostly inhibitors. 290,000 tested, 0.37% active; also: potency is read from the fitted curve at half-maximal effect; % is scaled to controls: 0 for no effect and ±100 for the full control effect
Target sequence (Q27686 whole entry, looked up): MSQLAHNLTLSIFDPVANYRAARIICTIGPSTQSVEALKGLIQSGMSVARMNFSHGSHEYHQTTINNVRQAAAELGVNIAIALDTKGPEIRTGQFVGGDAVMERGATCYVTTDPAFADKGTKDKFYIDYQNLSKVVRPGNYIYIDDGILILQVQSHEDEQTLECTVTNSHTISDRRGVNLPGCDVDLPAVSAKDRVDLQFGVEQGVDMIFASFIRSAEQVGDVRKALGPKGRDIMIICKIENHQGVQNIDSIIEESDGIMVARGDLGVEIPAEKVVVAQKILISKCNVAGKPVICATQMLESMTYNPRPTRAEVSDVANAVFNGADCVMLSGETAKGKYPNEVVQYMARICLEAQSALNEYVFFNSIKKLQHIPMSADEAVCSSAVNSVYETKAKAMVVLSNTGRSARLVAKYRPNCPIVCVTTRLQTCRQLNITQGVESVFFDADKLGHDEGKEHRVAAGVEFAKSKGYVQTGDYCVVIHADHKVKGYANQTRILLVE
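ATP generated from ADP (0.1 mM) and PEP (0.5 mM) by 0.1 nM LmPK over 1 h at room temperature (pH 7.2 imidazole buffer) was detected by coupled luciferase luminescence. Values were normalized to uninhibited and no-enzyme wells.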
Numbers without * were called inactive. Unless noted, calls follow the shape of the dose curve; as a rule, active = well fitted inhibition curve with a large enough effect; inconclusive = small, poorly fitted or top-dose-only effect, or another doubt; inactive = no such curve, though single readings can be large or run the other way.

`Oc1ccc(Cl)cc1CNc1cnc2ccccc2c1` gave Cycloheximide cs 14*, Pf growth 48h -22%, Shiga inhibitor 32, Pf growth 96h 2.6µM* and LmPK inhibitor -1%.
Screening O=C(Nc1ccc(NC(=O)c2ccco2)cc1)c1ccco1 returned Cycloheximide cs -6, Pf growth 48h 11%, Shiga inhibitor -14, Pf growth 96h inconclusive and LmPK inhibitor -9%.
CCOC(=O)c1c(C)[nH]c(C)c1S(=O)(=O)N1CCN(c2ccc(F)cc2)CC1 was read as Cycloheximide cs -1, Pf growth 48h -6%, Shiga inhibitor 12, Pf growth 96h 8.3µM* and LmPK inhibitor -1%.
`CCCCn1c(SCC(=O)N2CCC(C)CC2)nc2ccsc2c1=O` gave Cycloheximide cs 10, Pf growth 48h 12µM*, Shiga inhibitor -7, Pf growth 96h -44% and LmPK inhibitor 3%.
`CCOC(=O)c1cn(CC)c2cc(N3CCOCC3)c(F)cc2c1=O` gave Cycloheximide cs -2, Pf growth 48h 1.9µM*, Shiga inhibitor 10, Pf growth 96h 14% and LmPK inhibitor -1%.
For CNC(=O)CCn1nc(-c2ccccc2)c2ccccc2c1=O the results were Cycloheximide cs -1, Pf growth 48h 27%, Shiga inhibitor 17, Pf growth 96h 15µM* and LmPK inhibitor 0%.
CC(=O)c1ccc(NC(=S)NC(=O)/C=C/c2ccco2)cc1 was read as Cycloheximide cs 27*, Pf growth 48h 63%, Pf growth 96h -25% and LmPK inhibitor 8%.
For COc1ccc(CCNC(=O)CCc2ccc(S(=O)(=O)NC(C)C)cc2)cc1 the results were Cycloheximide cs -4, Pf growth 48h -1%, Shiga inhibitor -1, Pf growth 96h inconclusive and LmPK inhibitor -4%.
Screening Cc1ccc(N2C(=O)c3ccccc3C2Nc2ccccc2F)nc1 (stereo not given) returned Cycloheximide cs 32*, Shiga inhibitor 55*, Pf growth 96h inconclusive and LmPK inhibitor 6%.
For Cc1cc(C(=O)N(C)C)sc1-c1ccccc1 the results were Cycloheximide cs 63*, Pf growth 48h 267%, Shiga inhibitor 71*, Pf growth 96h 271% and LmPK inhibitor 0%.
COc1ccc(-c2csc(NC(=O)C3CSC4(C)CCC(=O)N34)n2)c(OC)c1 (stereo not given) was read as Pf growth 48h -27% and Pf growth 96h inconclusive.
Screening CCN1CCc2c(sc(NC(=O)c3cc4ccccc4cc3OC)c2C(N)=O)C1 returned Cycloheximide cs -8, Pf growth 48h 9.3µM*, Shiga inhibitor -23, Pf growth 96h inconclusive and LmPK inhibitor 3%.
CCOC(=O)C1(Cc2cccc(Cl)c2)CCCN(C(=O)c2cccnc2)C1 (stereo not given) was read as Cycloheximide cs -1, Pf growth 48h 16%, Shiga inhibitor 37, Pf growth 96h 4.7µM* and LmPK inhibitor 2%.
Screening Cc1ccc2sc(N(CCCN(C)C)C(=O)c3ccc(Br)s3)nc2c1C returned Cycloheximide cs -9, Pf growth 48h inconclusive, Shiga inhibitor -15, Pf growth 96h inconclusive and LmPK inhibitor 16%.
CCCCNC(=O)Nc1ncn[nH]1 was read as Cycloheximide cs -5, Pf growth 48h 24%, Shiga inhibitor -5, Pf growth 96h 23% and LmPK inhibitor -2%.
`O=C(c1cc(-n2cnnc2)ccc1Cl)N1CCN(c2nc(-c3ccccc3)cs2)CC1` gave Cycloheximide cs -1, Pf growth 48h 3%, Shiga inhibitor 3, Pf growth 96h 0% and LmPK inhibitor -3%.
For COC(=O)CCN(Cc1ccco1)S(=O)(=O)c1ccc(F)cc1Br the results were Cycloheximide cs 8 and Shiga inhibitor 22.
Screening Cc1ccc(S(=O)(=O)N2CCN(C(=O)c3ccc(OCc4c(C)noc4C)cc3)CC2)cc1 returned Cycloheximide cs -3, Shiga inhibitor -11, Pf growth 96h 0% and LmPK inhibitor 8%.
For S=C(NC1CCCCC1)N1CCc2ccccc2C1 the results were Cycloheximide cs 38*, Pf growth 48h 43%, Shiga inhibitor active, Pf growth 96h 6% and LmPK inhibitor -1%.
Screening O=C(O)CC1S/C(=N/N=C/C2CC=CCC2)NC1=O (stereo not given) returned Cycloheximide cs -3, Pf growth 48h 4%, Shiga inhibitor 6, Pf growth 96h 5.9µM* and LmPK inhibitor 5%.
For COc1ccc(CN(CCC(c2ccccc2)c2ccco2)C(=O)c2ccco2)cc1 (stereo not given) the results were Cycloheximide cs -1, Pf growth 48h 0%, Shiga inhibitor -2, Pf growth 96h 12µM* and LmPK inhibitor -4%.
For CC(=O)Oc1ccccc1C(=O)OCCN=C1NS(=O)(=O)c2ccccc21 the results were Cycloheximide cs -4, Pf growth 48h 3%, Shiga inhibitor -11, Pf growth 96h 24% and LmPK inhibitor 2%.
For O=C(N/N=C1\CCCc2ccccc21)c1ccc([N+](=O)[O-])cc1Cl the results were Cycloheximide cs 10, Pf growth 48h inconclusive, Shiga inhibitor 67, Pf growth 96h 7% and LmPK inhibitor 6%.
CC1=CC(C)(C)Nc2ccc(OC(=O)C(Cc3ccccc3)N3C(=O)c4ccccc4C3=O)cc21 (stereo not given) was read as Cycloheximide cs 1, Pf growth 48h inconclusive, Shiga inhibitor 7, Pf growth 96h 3% and LmPK inhibitor 0%.
`CN(C)c1ccc2c(c1)Sc1cc(N(C)C)ccc1N2C(=O)c1ccccc1` gave Cycloheximide cs 7, Pf growth 48h 3.7µM*, Shiga inhibitor 15, Pf growth 96h 1.7µM* and LmPK inhibitor 4%.
Screening CCOC(=O)C1=C(C)NC2=C(C(=O)CC(C)(C)C2)C1c1ccc(N(C)C)cc1 (stereo not given) returned Cycloheximide cs -2, Pf growth 48h 12µM*, Shiga inhibitor -2, Pf growth 96h inconclusive and LmPK inhibitor 3%.
COC(=O)c1ccccc1NC(=O)COC(=O)c1cccnc1 was read as Cycloheximide cs -1, Pf growth 48h 14%, Shiga inhibitor -9, Pf growth 96h 60% and LmPK inhibitor 0%.
Screening O=C(COc1c(Cl)cccc1Cl)Nc1ccccc1N1CCCC1 returned Cycloheximide cs -4, Pf growth 48h inconclusive, Shiga inhibitor -2, Pf growth 96h inconclusive and LmPK inhibitor 0%.
Screening CCn1cc(C(=O)NC(C)C23CC4CC(CC(C4)C2)C3)cn1 (stereo not given) returned Cycloheximide cs -3, Pf growth 48h inconclusive, Shiga inhibitor -3, Pf growth 96h 5.2µM* and LmPK inhibitor 1%.
CCN(CC)C(=O)CSc1nnc(-c2ccccc2)n1N was read as Cycloheximide cs 21, Pf growth 48h 16%, Shiga inhibitor -7, Pf growth 96h -4% and LmPK inhibitor -5%.
For CN(c1ccccc1)c1nc(N)c([N+](=O)[O-])c(N2CCOCC2)n1 the results were Cycloheximide cs 10, Pf growth 48h 40%, Shiga inhibitor 12, Pf growth 96h 3% and LmPK inhibitor 4%.
Cc1ccc(NC(=O)COc2ccccc2C=O)cc1Cl was read as Cycloheximide cs 26*, Pf growth 48h 187%, Shiga inhibitor 29, Pf growth 96h 18% and LmPK inhibitor -5%.
